# Data reported in PubChem BioAssay (EPA / NIEHS).
# Inconclusive results are not listed. Calls of active or inactive are those of the source. The calls were made as follows: active = hit-call score of the fitted dose curve at least 0.9, where 1 is the maximum; inconclusive = response in the unintended direction; inactive = score below 0.9.
# Test: ATG_Hpa5_TRANS: Attagene TRANS-FACTORIAL HepG2 Assay for human GAL4-Hpa5 Hepatocyte Transcription Factor Basal Promoter (AID 2282975);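 also: hits are increases in reporter mRNA over DMSO baseline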
# Conditions: HepG2 Attagene GAL4-Hpa5 transcription reporter
# Experimental: ATG_TRANS is a cell-based, multiplexed-readout assay that uses HepG2, a human liver cell line, with measurements taken at 24 hours after chemical dosing in a 24-well plate.ATG_Hpa5_TRANS is one of 30 assay component(s) measured or calculated from the ATG_TRANS assay. It is designed to make measurements of mRNA induction, a form of inducible reporter, as detected with fluorescence intensity signals by Reverse transcription polymerase chain reaction (RT-PCR) and Capillary electrophoresis technology.Data from the assay component ATG_Hpa5_TRANS was analyzed into 1 assay endpoint. This assay endpoint, ATG_Hpa5_TRANS, was analyzed in the positive analysis fitting direction relative to DMSO as the negative control and baseline of activity. Using a type of inducible reporter, measures of mRNA for gain-of-signal activity can be used to understand the background control at the transcription factor-level as they relate to the gene . Furthermore, this assay endpoint can be referred to as a secondary readout, because this assay has produced multiple assay endpoints where this one serves a background control function. To generalize the intended target to other relatable targets, this assay endpoint is annotated to the background measurement intended target family, where the subfamily is internal marker.
# Human liver HepG2 cells are transiently transfected with multiple reporter transcription units (MRTUs) in 6-well plates using FuGene 6 reagent (Roche; 3 ml FuGene/1 mg DNA). The MRTU constructs are regulated by a cis-regulating element (promoter). […] A major difference between the CIS and TRANS system is that in CIS activities of endogenous TFs are measured, whereas the TRANS assay evaluates changes in activities of exogenous, chimeric NR-Gal4 proteins. […] At the end of 24 hour incubation, total RNA was isolated using TriZol reagent (Invitrogen). The isolated RNA is then reverse-transcribed using oligo(dT) primer and Mo-MLV reverse transcriptase (Invitrogen) with DNAse I (Ambion) treatment for 30 min. The one-tenth of the produced cDNA was amplified by PCR using Taq DNA polymerase (Invitrogen) and two reporter sequence-specific primers. The PCR products were fluorescently labeled by primer extension with 6-arboxyfluorescein (6-FAM) 5'-labeled reporter sequence-specific primer (2 min at 95 C, 20 s at 68 C and 10 min at 72 C) and these products were digested with 5U of HpaI (New England Biolabs) for 2h at 37 C. The fragments were purified using Qiaquick PCR columns (Qiagen), analyzed on an ABI 3130xL genetic analyzer (Applied Biosystems) with peak positions identified by using a set of X-rhodamine (ROX)-labeled MapMarker1000 molecular weight standards (BioVentures). The raw capillary electrophoresis data was processed using Attagraph software (Attagene).
row,Structure (SMILES),outcome
1,CCCCNC(=O)OCC#CI,inactive
2,CCOC(=O)C(Cl)Cc1cc(-n2nc(C)n(C(F)F)c2=O)c(F)cc1Cl (stereo not drawn),inactive
3,COc1nc(C)nc(NC(=O)NS(=O)(=O)c2ccccc2CCC(F)(F)F)n1,inactive
4,CCCN(CCC)c1c([N+](=O)[O-])cc(S(N)(=O)=O)cc1[N+](=O)[O-],inactive
5,C=CC1(C)OC(=O)N(c2cc(Cl)cc(Cl)c2)C1=O (stereo not drawn),inactive
6,Cc1cc(Cl)ccc1OCC(=O)O,inactive
7,Cc1c(F)c(F)c(COC(=O)C2C(/C=C(\Cl)C(F)(F)F)C2(C)C)c(F)c1F (stereo not drawn),inactive
8,CCNc1nc(Cl)nc(NCC)n1,inactive
9,CC1COC(Cn2cncn2)(c2ccc(Oc3ccc(Cl)cc3)cc2Cl)O1 (stereo not drawn),inactive
10,CC(C)Oc1cc(-n2nc(C(C)(C)C)oc2=O)c(Cl)cc1Cl,inactive
11,CCOc1cc(Oc2ccc(C(F)(F)F)cc2Cl)ccc1[N+](=O)[O-],inactive
12,C=CCC1=C(C)[C@@H](OC(=O)[C@@H]2[C@@H](C=C(C)C)C2(C)C)CC1=O,inactive
13,COC(=O)C(C)Oc1ccc(Oc2ccc(Cl)cc2Cl)cc1 (stereo not drawn),inactive
14,CCOP(=S)(OCC)SCn1c(=O)oc2cc(Cl)ccc21,inactive
15,N#CC(CCc1ccc(Cl)cc1)(Cn1cncn1)c1ccccc1 (stereo not drawn),inactive
16,CCCCC(CC)COC(=O)c1ccccc1C(=O)OCC(CC)CCCC (stereo not drawn),inactive
17,O=C(Nc1ccccc1)Nc1ccnc(Cl)c1,inactive

row,Structure (SMILES),outcome
1,CNC(=O)ON=CC(C)(C)SC,inactive
2,COc1ccc(C(c2ccc(OC)cc2)C(Cl)(Cl)Cl)cc1,inactive
3,CC(C)C1(C)N=C(c2nc3ccccc3cc2C(=O)O)NC1=O (stereo not drawn),inactive
4,CC(Oc1ccc(Cl)cc1Cl)C(=O)O (stereo not drawn),inactive
5,COc1nc(NC(C)C)nc(NC(C)C)n1,inactive
6,O=C(O)c1nc(Cl)ccc1Cl,inactive
7,CCCC1COC(Cn2cncn2)(c2ccc(Cl)cc2Cl)O1 (stereo not drawn),inactive
8,COP(=S)(OC)Oc1nc(Cl)c(Cl)cc1Cl,inactive
9,CCc1nn(C)c(C(=O)NCc2ccc(C(C)(C)C)cc2)c1Cl,inactive
10,COC(=O)N(OC)c1ccccc1COc1ccn(-c2ccc(Cl)cc2)n1,inactive
11,Cc1ccc(-c2c(Cl)nc(C#N)n2S(=O)(=O)N(C)C)cc1,inactive
12,CO/C=C(/C(=O)OC)c1ccccc1Oc1cc(Oc2ccccc2C#N)ncn1,inactive
13,C#CCOS(=O)OC1CCCCC1Oc1ccc(C(C)(C)C)cc1 (stereo not drawn),inactive
14,OC(c1ccc(Cl)cc1)(c1cncnc1)c1ccccc1Cl (stereo not drawn),inactive
15,COP(N)(=O)SC (stereo not drawn),inactive
16,Fc1ccc(Oc2ccnc3cc(Cl)cc(Cl)c23)cc1,inactive
